# Values joined by “and” are separate entries in the source; they are usually repeats but may differ in a detail not shown here. Equal values may be shown once. Active and inactive are the calls of the source.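 Rule for the calls, unless noted: active = inhibition at or above 50% relative to wild type and mutant plate controls; inactive = inhibition below 50%.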
# Experiments:
# [1] = inhibitors of TNFa-induced NFkB p65 translocation, primary screen, imaging, HUVEC, MLSMR starter and 10KST1 sets (AID 438;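 active = inhibition above 20% together with a positive visual image hit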;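 note: compound added about 3h40 before a 20 min TNFalpha stimulation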;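 for inhibition: signal is the nuclear over cytoplasmic p65 intensity ratio per well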); settings: HUVEC TNFa-induced p65 nuclear translocation; cell count: measured here: nuclei count (cytotoxicity indicator), at 2.08 µM; inhibition: at 2 µM, stronger effect = higher value, 0% TNFa-plus-vehicle, 100% no-TNFa wells
# [2] = inhibitors of mutant huntingtin aggregation, primary screen, imaging, exon1htt(103Q)mCFP cells, high-content imaging (AID 483;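 active = visual image review flags a hit and inhibition of aggregation exceeds 20%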;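 note: compound exposure lasted 3 days before fixation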;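 for nuclei count: percent of the per-plate median nuclei count of sample wells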); settings: exon1htt(103Q)mCFP cell line, aggregate imaging, at 2 µM; inhibition of aggregation: stronger effect = higher value; nuclei count: measured here: cell count, toxicity
# [3] = inhibitors of E-selectin induction by TNFa, primary screen, imaging, HUVEC, immunofluorescence, MLSMR starter and 10KST1 sets (AID 487;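 active = visually confirmed hit in the image check and inhibition above 20%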;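 for inhibition: signal is fraction of cell area covered by stained E-selectin grains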;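 for nuclei count: 100% = median nuclei count of all wells on the same plate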); settings: HUVEC TNFalpha-induced E-selectin immunofluorescence imaging, at 2 µM; inhibition: stronger effect = higher value; nuclei count: measured here: cell number, toxicity
# [4] = DUSP6 inhibitors restoring Erk phosphorylation by chemical complementation, primary imaging in DUSP6-transfected HeLa (AID 609;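 active = compounds giving at least 50% inhibition in the cell-based MKP-3 phosphatase rescue imaging test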;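 for inhibition: phospho-Erk level distribution per well compared with pooled transfected vehicle control wells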); settings: HeLa MKP-3 transfected, phospho-Erk imaging KS statistic, at 10 µM, cells stimulated with TPA for 15 min
# [5] = biological target: Dual specificity protein phosphatase 6 (Homo sapiens) (UniProt Q16828); assay: as above; settings: HeLa MKP-3 transfected, phospho-Erk imaging KS statistic; at 10 µM; stronger effect = higher value; cells stimulated with TPA for 15 min
# [6] = biological target: Voltage-gated potassium channel subunit beta-2 (Rattus norvegicus) (UniProt P62483); assay: KvBeta enzyme negative modulators, primary screen, biochemical, NADPH fluorescence (AID 622;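 active = fluorescence slope higher than the sample average by over 3 SD, cut at about -0.22 in these data, passing the limit was not always enough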;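 note: slope of raw intensity against log time taken from 70 to 1610 s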); settings: recombinant KvBeta, 4-cyanobenzaldehyde reduction, at 10 µM, stronger effect = higher value
# [7] = biological target: Voltage-gated potassium channel subunit beta-2 (Rattus norvegicus) (UniProt P62483); assay: KvBeta positive modulators, primary screen, biochemical, NADPH fluorescence (AID 623;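 active = NADPH fluorescence slope more negative than the mean of all samples by about 3 SD, 99.7% confidence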;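 note: fluorescence intensity change per second fitted from 20 to 320 s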); settings: Recombinant KvBeta, NADPH fluorescence decrease slope, 10 min; at 10 µM; stronger effect = lower value
# [8] = biological target: Alpha-2C adrenergic receptor (Homo sapiens) (UniProt P18825); assay: modulators of alpha2C/GIRK thallium flux, primary screen, cell-based, HEK293 alpha2C/GIRK1/2 (AID 624;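 active = fluorescence slope after compound addition differing from the mean of all screened samples at 99.7% confidence, in either direction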;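 note: slope of fluorescence ratio to pre-addition baseline per second over 15 to 24 s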); settings: thallium flux BTC fluorescence, at 10 µM, actives lie on both sides
# [9] = inhibitors of larval lipid processing in zebrafish, primary screen, whole organism, PED6 fluorescence, gall bladder and intestine (AID 686;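 active = a full or partial loss of lipid-probe fluorescence in the fish gall bladder, intestine or both, judged by eye; inactive = no fluorescence loss, or compound toxic to the fish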;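 note: larvae 5 to 7 days old with five fish per well; signal comes from phospholipase A2 cleavage of quenched PED6 carried via bile; overnight exposure to compound and PED6 before scoring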); settings: Zebrafish larvae PED6 lipid processing, fluorescence scoring; screened at 20 µM (by protocol)
# [10] = inhibitors of Chlamydomonas gravitaxis, primary screen, whole organism, Chlamydomonas reinhardtii, WT vs cilia-less mutant, absorbance, 96-well (AID 463189); settings: OD600 absorbance, 2 days, at 10 µM, stronger effect = higher value;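 note: 0% = wild type cc124 cells in DMSO and 100% = ciliumless bld1 mutant cells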
# [11] = inhibitors of Sendai virus-induced IRF3 signaling, primary screen, TLR/RLR signaling modifier project, cell-based, Sendai virus stimulus, luciferase, 10K MLSCN set (AID 602276;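 active = inhibition at or above 50% at 10 µM; inactive = inhibition below 50%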;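 note: firefly luciferase from ISG56 promoter only with Renilla not read in this screen; 0% = Sendai virus plus DMSO and 100% = medium plus DMSO without virus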); settings: HEK293 RL24 IRF3 luciferase reporter, at 10 µM, stronger effect = higher value
# [12] = inhibitors of poly I:C-induced TLR3 signaling, primary screen, cell-based, poly I:C stimulus, luciferase, 10K MLSCN set (AID 602277;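 active = inhibition of the reporter signal at or above 50%; inactive = inhibition below 50%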); settings: HEK293-TLR3 RL24 IRF3 luciferase reporter, at 10 µM, stronger effect = higher value
# [13] = measured here: cell density z-score
# [14] = measured here: nuclear c-Myc green intensity z-score
# [15] = measured here: nuclear pErk red intensity z-score, stronger effect = higher value
# Chain of Dual specificity protein phosphatase 6 (Homo sapiens) (Q16828 whole entry, looked up): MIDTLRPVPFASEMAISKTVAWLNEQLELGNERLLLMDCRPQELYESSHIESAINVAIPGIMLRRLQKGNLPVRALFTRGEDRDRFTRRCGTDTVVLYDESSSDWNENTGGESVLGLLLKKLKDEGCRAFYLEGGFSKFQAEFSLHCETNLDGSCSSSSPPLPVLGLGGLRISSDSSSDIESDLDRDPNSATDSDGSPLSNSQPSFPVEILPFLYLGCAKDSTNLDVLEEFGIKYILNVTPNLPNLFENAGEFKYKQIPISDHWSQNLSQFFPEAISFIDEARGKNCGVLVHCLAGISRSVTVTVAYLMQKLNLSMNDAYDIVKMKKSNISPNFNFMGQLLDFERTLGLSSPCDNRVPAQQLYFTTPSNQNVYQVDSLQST
# Chain of Alpha-2C adrenergic receptor (Homo sapiens) (P18825 whole entry, looked up): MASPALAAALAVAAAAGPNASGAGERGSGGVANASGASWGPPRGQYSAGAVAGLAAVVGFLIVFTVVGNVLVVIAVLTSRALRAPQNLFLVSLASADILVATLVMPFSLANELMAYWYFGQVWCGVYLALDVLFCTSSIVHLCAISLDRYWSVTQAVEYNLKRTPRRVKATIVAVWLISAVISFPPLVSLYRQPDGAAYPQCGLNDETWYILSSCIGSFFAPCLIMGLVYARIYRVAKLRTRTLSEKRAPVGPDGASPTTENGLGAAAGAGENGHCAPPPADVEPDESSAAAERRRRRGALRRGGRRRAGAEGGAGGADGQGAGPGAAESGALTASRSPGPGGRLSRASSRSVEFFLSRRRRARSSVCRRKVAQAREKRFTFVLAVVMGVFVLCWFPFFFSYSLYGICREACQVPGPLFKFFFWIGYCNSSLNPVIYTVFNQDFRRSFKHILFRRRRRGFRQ
# Chain of Voltage-gated potassium channel subunit beta-2 (Rattus norvegicus) (P62483 whole entry, looked up): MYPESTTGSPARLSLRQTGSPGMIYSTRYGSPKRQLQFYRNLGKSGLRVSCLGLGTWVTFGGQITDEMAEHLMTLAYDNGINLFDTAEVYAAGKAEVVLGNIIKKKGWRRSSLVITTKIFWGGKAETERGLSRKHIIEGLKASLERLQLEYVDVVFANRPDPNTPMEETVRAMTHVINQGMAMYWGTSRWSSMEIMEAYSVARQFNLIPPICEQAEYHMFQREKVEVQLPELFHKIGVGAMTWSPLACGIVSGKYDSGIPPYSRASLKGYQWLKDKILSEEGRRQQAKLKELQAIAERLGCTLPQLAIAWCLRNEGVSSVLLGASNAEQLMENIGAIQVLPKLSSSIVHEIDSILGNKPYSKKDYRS
Structure (SMILES),cell count [1],inhibition [1],inhibition of aggregation [2],nuclei count [2] [%],inhibition [3],nuclei count [3],"z-score [4, 13]","z-score [4, 14]","z-score [4, 15]",inhibition [5],fluorescence slope [6],NADPH fluorescence slope [7],slope [8],outcome [9],inhibition [10],inhibition [11],inhibition [12]
NC(=O)N1c2ccccc2C=Cc2ccccc21,639,-4.6% (inactive),-10.6% (inactive),110,-55.6% (inactive),127%,-0.0512,0.625,-1.48,15.3% (inactive),-0.492 (inactive),-4.6e-05 (inactive),0.00463 (inactive),inactive,5.34% (inactive) and 20.1% (inactive),7.49% (inactive),22.1% (inactive)
CCCCCC(=O)O[C@]1(C(C)=O)CC[C@H]2[C@@H]3CCC4=CC(=O)CC[C@]4(C)[C@H]3CC[C@@]21C,601,-6.9% (inactive),2.3% (inactive),104,-58.2% (inactive),122%,-1.27,-0.399,1.24,13.3% (inactive),-0.444 (inactive),-6.6e-05 (inactive),0.00545 (inactive),inactive,3.11% (inactive),0.124% (inactive),48% (inactive)
Nc1ccc(S(=O)(=O)NC(=O)c2ccccc2)cc1,544,2.5% (inactive),17.5% (inactive),94.6,-116% (inactive),110%,-1.45,0.254,0.397,14.6% (inactive),-0.517 (inactive),-5.5e-05 (inactive),0.00537 (inactive),inactive,5.05% (inactive),21.8% (inactive),34.4% (inactive)
CCC(C(=O)OCCN(CC)CC)c1ccccc1 (stereo not given),572,-11.1% (inactive),-9.9% (inactive),104,-56.9% (inactive),130%,1.14,1.04,0.111,19.2% (inactive),-0.459 (inactive),-3.7e-05 (inactive),0.00422 (inactive),inactive,21.8% (inactive),8.3% (inactive),34.3% (inactive)
C=C1[C@@H](C)C2[C@H](Cc3ccccc3)NC(=O)[C@]23OC(=O)CC[C@H](O)CCC[C@H](C)C/C=C/[C@H]3[C@@H]1O (stereo not given in full),573,-22.6% (inactive),25.7% (inactive),42.3,-47.4% (inactive),104%,-1.85,0.937,1.72,5.42% (inactive),-0.464 (inactive),-6.3e-05 (inactive),0.00486 (inactive),inactive,-3.13% (inactive),7.56% (inactive),45.8% (inactive)
N#Cc1c(N)n(CCOC(=O)c2cccc(Br)c2)c2nc3ccccc3nc12,592,0.6% (inactive),-46.7% (inactive),75.5,-20.6% (inactive),108%,1.33,-2.21,-0.755,-1.12% (inactive),-0.434 (inactive),-0.000171 (inactive),0.00581 (inactive),inactive,15.2% (inactive),16.3% (inactive),30.6% (inactive)
CN1C(C(=O)Nc2ccccn2)=C(O)c2ccccc2S1(=O)=O,593 and 424,-2.6% (inactive) and -16.7% (inactive),-13.6% (inactive),111,-30.1% (inactive) and -244% (inactive),112% and 218%,0.668 and -0.761,0.887 and -0.948,-0.364 and 0.452,11.3% (inactive) and 2.71% (inactive),-0.457 (inactive) and -0.395 (inactive),1.6e-05 (inactive) and -1.1e-05 (inactive),0.00561 (inactive) and 0.00377 (inactive),inactive,7.21% (inactive) and 26% (inactive) and -1.23% (inactive),-0.169% (inactive),-2.96% (inactive)
C=CCc1ccccc1OCC(O)CNC(C)C (stereo not given),628,-8.8% (inactive),-10% (inactive),89.9,-120% (inactive),131%,1.42,0.365,-0.961,7.39% (inactive),-0.466 (inactive),-2.4e-05 (inactive),0.00435 (inactive),inactive,-2.53% (inactive) and -4.71% (inactive),11.2% (inactive),34.8% (inactive)
CNC[C@H](O)c1cccc(O)c1,561,0.6% (inactive),1.2% (inactive),89.3,-73.1% (inactive),117%,0.304,0.128,-0.803,14.6% (inactive),-0.468 (inactive),-5e-05 (inactive),0.00773 (inactive),inactive,-10.5% (inactive) and 0.836% (inactive),11.5% (inactive),41.6% (inactive)
NNC(=O)c1ccncc1,640,1.1% (inactive),-3.3% (inactive),113,-58.5% (inactive),126%,1.92,0.875,-1.14,16.8% (inactive),-0.467 (inactive),-6.4e-05 (inactive),0.00499 (inactive),inactive,2.05% (inactive),13.6% (inactive),39.7% (inactive)
